The campaign covered roughly 5,500 compounds. About 2,000 (36%) were called active. Roughly 18% stayed inconclusive and do not appear here. Cut-off read from the data, not from the text of the source: active = normalized growth mostly below about 0.91 (no sharp cut-off); inconclusive = no clear call, values can overlap the other calls; inactive = mostly above about 0.92. This is one part of the list.
Assay: chemical genetic growth profiling, strain panel (AID 1159580);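 note: tested at 20 µM; growth read once vehicle control cultures reached saturation at 30 °C; 1 = growth at the plate median or of vehicle wells; lower values mean less growth of the strain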
Details: S. cerevisiae deletion strains, growth OD
[1] = locus YHR030C, strain SLT2, active compounds read low
[2] = locus YHR079C, strain IRE1, active compounds read low
[3] = locus YJL095W, strain BCK1, active compounds read low
[4] = locus YJR066W, strain TOR1, active compounds read low
[5] = locus YLR113W, strain HOG1, active compounds read low
[6] = locus YNL183C, strain NPR1, active compounds read low
[7] = locus YOR231W, strain MKK1, active compounds read low
[8] = locus YPL256C, strain CLN2, active compounds read low

Measured: normalized growth

O=C(NCC1COc2ccccc2O1)c1ccc(Cl)cc1 (stereo unspecified)
inactive: locus YAR019C, strain CDC15, active compounds read low 0.956 | locus YBL105C, strain PKC1, active compounds read low 0.952 | locus YBR135W, strain CKS1, active compounds read low 0.935 | locus YBR136W, strain MEC1, active compounds read low 0.957 | locus YBR160W, strain CDC28, active compounds read low 0.959 | locus YDL017W, strain CDC7, active compounds read low 0.944 | locus YDL028C, strain MPS1, active compounds read low 0.951 | locus YDL101C, strain DUN1, active compounds read low 0.98 | locus YDL108W, strain KIN28, active compounds read low 0.951 | locus YDL132W, strain cdc53, active compounds read low 0.936 | locus YDL214C, strain PRR2, active compounds read low 0.837 | locus YDR052C, strain DBF4, active compounds read low 0.973 | locus YDR054C, strain cdc34, active compounds read low 0.933 | locus YDR226W, strain ADK1, active compounds read low 0.949 | locus YDR477W, strain SNF1, active compounds read low 0.734 | locus YER123W, strain YCK3, active compounds read low 0.75 | locus YFL009W, strain cdc4, active compounds read low 0.942 | locus YFL029C, strain CAK1, active compounds read low 0.933 | locus YFR003C, strain YPI1, active compounds read low 0.956 | locus YFR028C, strain CDC14, active compounds read low 0.942 | locus YGR040W, strain KSS1, active compounds read low 0.692 | locus YGR052W, strain FMP48, active compounds read low 0.899 | locus YGR092W, strain DBF2, active compounds read low 0.753 | [2] 0.759 | locus YHR082C, strain KSP1, active compounds read low 0.88 | locus YHR205W, strain SCH9, active compounds read low 0.901 | locus YIL147C, strain SLN1, active compounds read low 0.929 | [3] 0.586 | locus YJL128C, strain PBS2, active compounds read low 0.948 | locus YJL157C, strain FAR1, active compounds read low 0.84 | locus YJR016C, strain ILV3, active compounds read low 0.936 | [4] 0.714 | locus YKL048C, strain ELM1, active compounds read low 0.895 | locus YKL067W, strain YNK1, active compounds read low 0.842 | locus YKL101W, strain HSL1, active compounds read low 0.92 | locus YKL193C, strain SDS22, active compounds read low 0.933 | [5] 0.935 | locus YLR133W, strain CKI1, active compounds read low 0.88 | locus YLR403W, strain SFP1, active compounds read low 0.699 | locus YML070W, strain DAK1, active compounds read low 0.827 | locus YMR001C, strain CDC5, active compounds read low 0.896 | locus YMR205C, strain PFK2 (second series), active compounds read low 0.82 | locus YMR277W, strain FCP1, active compounds read low 0.923 | locus YNL006W, strain LST8, active compounds read low 0.929 | locus YNL020C, strain ARK1, active compounds read low 0.86 | locus YNL161W, strain CBK1, active compounds read low 0.958 | [6] 0.796 | locus YNL207W, strain RIO2, active compounds read low 0.91 | locus YNL222W, strain SSU72, active compounds read low 0.948 | locus YNL307C, strain MCK1 (second series), active compounds read low 0.872 | locus YOL078W, strain AVO1, active compounds read low 0.93 | locus YOL136C, strain PFK27, active compounds read low 0.802 | locus YOR061W, strain CKA2, active compounds read low 0.886 | locus YOR119C, strain RIO1, active compounds read low 0.723 | [7] 0.771 | locus YOR329C, strain SCD5, active compounds read low 0.938 | locus YPL204W, strain HRR25, active compounds read low 0.682 | locus YPL209C, strain IPL1, active compounds read low 0.952 | [8] 0.867 | locus YPR025C, strain CCL1, active compounds read low 0.951 | locus YPR106W, strain ISR1, active compounds read low 0.968 | locus YPR111W, strain DBF20, active compounds read low 0.962 | strain NNK1, active compounds read low 0.958 | strain TSCII, active compounds read low 0.92
active: locus YER133W, strain GLC7, active compounds read low 0.463 | locus YFR019W, strain FAB1, active compounds read low 0.745 | [1] 0.638 | locus YJR066W, strain TOR1 (second series), active compounds read low 0.561 | locus YKL203C, strain TOR2, active compounds read low 0.708 | locus YPL031C, strain PHO85, active compounds read low 0.662 | locus YPL153C, strain RAD53, active compounds read low 0.649

O=C(CNC(=O)c1ccc(Cl)cc1)NO
inactive: locus YAL021C, strain ccr4, active compounds read low 1.01 | locus YAL026C, strain drs2, active compounds read low 1.01 | locus YAL030W, strain snc1, active compounds read low 1.01 | locus YBL061C, strain skt5, active compounds read low 1.01 | locus YBR009C, strain hhf1, active compounds read low 1.01 | locus YBR023C, strain chs3, active compounds read low 1.02 | locus YBR171W, strain sec66, active compounds read low 1.02 | locus YBR231C, strain swc5, active compounds read low 1.01 | locus YBR279W, strain paf1, active compounds read low 1.01 | locus YCL011C, strain gbp2, active compounds read low 1.01 | locus YCL016C, strain dcc1, active compounds read low 1.02 | locus YCL061C, strain MRC1, active compounds read low 1 | locus YCL069W, strain vba3, active compounds read low 1.01 | locus YCR088W, strain abp1, active compounds read low 1.01 | locus YDL005C, strain med2, active compounds read low 1.02 | locus YDL040C, strain nat1, active compounds read low 1.01 | locus YDR001C, strain nth1, active compounds read low 1 | locus YDR069C, strain doa4, active compounds read low 1.01 | locus YDR137W, strain rgp1, active compounds read low 1.03 | locus YDR159W, strain sac3, active compounds read low 1.01 | locus YDR195W, strain ref2 0.972 | locus YDR297W, strain sur2, active compounds read low 1.04 | locus YDR334W, strain swr1, active compounds read low 1.02 | locus YDR335W, strain msn5, active compounds read low 1.02 | locus YDR392W, strain spt3, active compounds read low 1 | locus YEL003W, strain gim4, active compounds read low 1.01 | locus YEL037C, strain rad23, active compounds read low 1.04 | locus YEL061C, strain CIN8 (second series), active compounds read low 1.01 | locus YER015W, strain faa2, active compounds read low 1.01 | locus YER016W, strain bim1, active compounds read low 1.02 | locus YER111C, strain swi4, active compounds read low 1.01 | locus YER155C, strain BEM2 (second series), active compounds read low 1.03 | locus YFR010W, strain ubp6, active compounds read low 1.02 | locus YGL167C, strain pmr1, active compounds read low 1.01 | locus YGL173C, strain kem1, active compounds read low 1.02 | locus YGL227W, strain vid30, active compounds read low 1.01 | locus YGL240W, strain doc1, active compounds read low 1.01 | locus YGL253W, strain hxk2, active compounds read low 1.01 | locus YHR013C, strain ard1, active compounds read low 1.04 | locus YHR027C, strain rpn1, active compounds read low 1.01 | [1] 1.02 | [2] 1.03 | locus YHR142W, strain chs7, active compounds read low 0.997 | locus YJL092W, strain hpr5, active compounds read low 1.01 | locus YJL095W, strain BCK1 (second series), active compounds read low 1 | [3] 1.06 | locus YJL115W, strain asf1, active compounds read low 1.02 | locus YJL129C, strain trk1, active compounds read low 1.03 | locus YJL154C, strain vps35, active compounds read low 1.02 | locus YJL164C, strain tpk1, active compounds read low 1.01 | locus YJL166W, strain qcr8, active compounds read low 1.01 | locus YJL187C, strain SWE1, active compounds read low 1.01 | [4] 0.941 | locus YKL160W, strain elf1, active compounds read low 1.01 | locus YKR026C, strain gcn3, active compounds read low 0.992 | locus YKR091W, strain srl3, active compounds read low 1.01 | locus YLL001W, strain dnm1, active compounds read low 1.03 | locus YLL026W, active compounds read low 1.01 | locus YLL041C, strain sdh2, active compounds read low 1.02 | locus YLR027C, strain aat2, active compounds read low 1.01 | [5] 1.04 | locus YLR221C, strain rsa3, active compounds read low 1.01 | locus YLR258W, strain gsy2, active compounds read low 1.02 | locus YLR262C, strain YPT6 (second series), active compounds read low 1.03 | locus YLR320W, strain mms22, active compounds read low 1.01 | locus YLR342W, strain FKS1, active compounds read low 1.01 | locus YLR357W, strain rsc2, active compounds read low 1.02 | locus YLR370C, strain arc18, active compounds read low 1.01 | locus YLR384C, strain iki3, active compounds read low 1.02 | locus YML120C, strain ndi1, active compounds read low 1.01 | locus YMR058W, strain fet3, active compounds read low 1.01 | locus YMR125W, strain sto1, active compounds read low 1.01 | locus YMR129W, active compounds read low 1.01 | locus YMR205C, strain PFK2, active compounds read low 1.01 | locus YMR231W, strain pep5, active compounds read low 1.02 | locus YNL071W, strain lat1, active compounds read low 1.02 | [6] 0.951 | locus YNL209W, strain ssb2, active compounds read low 1.02 | locus YNL248C, strain rpa49, active compounds read low 1.01 | locus YNL322C, strain KRE1 (second series), active compounds read low 1.01 | locus YNR049C, strain mso1, active compounds read low 1.01 | locus YOR001W, strain rrp6, active compounds read low 1.02 | locus YOR070C, strain gyp1, active compounds read low 1.02 | locus YOR080W, strain dia2, active compounds read low 1.01 | locus YOR083W, strain WHI5, active compounds read low 1.01 | locus YOR106W, strain vam3, active compounds read low 1.02 | [7] 1.01 | locus YOR265W, strain rbl2, active compounds read low 1.01 | locus YOR270C, strain vph1, active compounds read low 1.05 | locus YOR290C, strain snf2, active compounds read low 1.03 | locus YPL051W, strain arl3, active compounds read low 1.01 | locus YPL078C, strain atp4, active compounds read low 1.01 | locus YPL106C, strain sse1, active compounds read low 1.04 | locus YPL240C, strain hsp82, active compounds read low 1.02 | [8] 0.997
